The list is not random: actives were taken first. Their share in the collection is about 12%.
L3MBTL1 inh – qHTS Assay for the Inhibitors of L3MBTL1; Lethal(3)malignant brain tumor-like protein 1 (Homo sapiens), Q9Y468; AlphaScreen L3MBTL1–H3K9me1 peptide binding; Potency, µM (top dose mostly 57.1 µM), without a hit: at the highest dose activity, negative = inhibition, hits mostly inhibitors; 230,000 tested, 0.66% active; AID 485360, 2010; further: on the % scale 0 is the no-effect control and ±100 the full control effect; nearly all actives have a fitted effect of over 60% in size
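L3MBTL1 (50 nM) pre-complexed 30 min with biotinylated H3(1-15)K9me1 peptide (75 nM), then compounds added for 30 min at room temperature; AlphaScreen streptavidin donor/nickel chelate acceptor beads (10 ug/mL final) read after 30 min dark incubation.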
BAZ2B inh – qHTS Assay for Inhibitors of BAZ2B; Bromodomain adjacent to zinc finger domain protein 2B (Homo sapiens), Q9UIF8; Potency, µM (doses to about 114 µM), without a hit: at the top dose activity change, negative = inhibition, actives largely listed as inhibitors; AID 504333, 2011; AlphaScreen BAZ2B-H3K14Ac peptide displacement; 360,000 tested, 4.4% active; further: on the % scale 0 is the no-effect control and ±100 the full control effect; nearly all actives have a fitted effect of over 60% in size
Target sequence (Q9UIF8 whole entry, looked up, the tested form may be a part): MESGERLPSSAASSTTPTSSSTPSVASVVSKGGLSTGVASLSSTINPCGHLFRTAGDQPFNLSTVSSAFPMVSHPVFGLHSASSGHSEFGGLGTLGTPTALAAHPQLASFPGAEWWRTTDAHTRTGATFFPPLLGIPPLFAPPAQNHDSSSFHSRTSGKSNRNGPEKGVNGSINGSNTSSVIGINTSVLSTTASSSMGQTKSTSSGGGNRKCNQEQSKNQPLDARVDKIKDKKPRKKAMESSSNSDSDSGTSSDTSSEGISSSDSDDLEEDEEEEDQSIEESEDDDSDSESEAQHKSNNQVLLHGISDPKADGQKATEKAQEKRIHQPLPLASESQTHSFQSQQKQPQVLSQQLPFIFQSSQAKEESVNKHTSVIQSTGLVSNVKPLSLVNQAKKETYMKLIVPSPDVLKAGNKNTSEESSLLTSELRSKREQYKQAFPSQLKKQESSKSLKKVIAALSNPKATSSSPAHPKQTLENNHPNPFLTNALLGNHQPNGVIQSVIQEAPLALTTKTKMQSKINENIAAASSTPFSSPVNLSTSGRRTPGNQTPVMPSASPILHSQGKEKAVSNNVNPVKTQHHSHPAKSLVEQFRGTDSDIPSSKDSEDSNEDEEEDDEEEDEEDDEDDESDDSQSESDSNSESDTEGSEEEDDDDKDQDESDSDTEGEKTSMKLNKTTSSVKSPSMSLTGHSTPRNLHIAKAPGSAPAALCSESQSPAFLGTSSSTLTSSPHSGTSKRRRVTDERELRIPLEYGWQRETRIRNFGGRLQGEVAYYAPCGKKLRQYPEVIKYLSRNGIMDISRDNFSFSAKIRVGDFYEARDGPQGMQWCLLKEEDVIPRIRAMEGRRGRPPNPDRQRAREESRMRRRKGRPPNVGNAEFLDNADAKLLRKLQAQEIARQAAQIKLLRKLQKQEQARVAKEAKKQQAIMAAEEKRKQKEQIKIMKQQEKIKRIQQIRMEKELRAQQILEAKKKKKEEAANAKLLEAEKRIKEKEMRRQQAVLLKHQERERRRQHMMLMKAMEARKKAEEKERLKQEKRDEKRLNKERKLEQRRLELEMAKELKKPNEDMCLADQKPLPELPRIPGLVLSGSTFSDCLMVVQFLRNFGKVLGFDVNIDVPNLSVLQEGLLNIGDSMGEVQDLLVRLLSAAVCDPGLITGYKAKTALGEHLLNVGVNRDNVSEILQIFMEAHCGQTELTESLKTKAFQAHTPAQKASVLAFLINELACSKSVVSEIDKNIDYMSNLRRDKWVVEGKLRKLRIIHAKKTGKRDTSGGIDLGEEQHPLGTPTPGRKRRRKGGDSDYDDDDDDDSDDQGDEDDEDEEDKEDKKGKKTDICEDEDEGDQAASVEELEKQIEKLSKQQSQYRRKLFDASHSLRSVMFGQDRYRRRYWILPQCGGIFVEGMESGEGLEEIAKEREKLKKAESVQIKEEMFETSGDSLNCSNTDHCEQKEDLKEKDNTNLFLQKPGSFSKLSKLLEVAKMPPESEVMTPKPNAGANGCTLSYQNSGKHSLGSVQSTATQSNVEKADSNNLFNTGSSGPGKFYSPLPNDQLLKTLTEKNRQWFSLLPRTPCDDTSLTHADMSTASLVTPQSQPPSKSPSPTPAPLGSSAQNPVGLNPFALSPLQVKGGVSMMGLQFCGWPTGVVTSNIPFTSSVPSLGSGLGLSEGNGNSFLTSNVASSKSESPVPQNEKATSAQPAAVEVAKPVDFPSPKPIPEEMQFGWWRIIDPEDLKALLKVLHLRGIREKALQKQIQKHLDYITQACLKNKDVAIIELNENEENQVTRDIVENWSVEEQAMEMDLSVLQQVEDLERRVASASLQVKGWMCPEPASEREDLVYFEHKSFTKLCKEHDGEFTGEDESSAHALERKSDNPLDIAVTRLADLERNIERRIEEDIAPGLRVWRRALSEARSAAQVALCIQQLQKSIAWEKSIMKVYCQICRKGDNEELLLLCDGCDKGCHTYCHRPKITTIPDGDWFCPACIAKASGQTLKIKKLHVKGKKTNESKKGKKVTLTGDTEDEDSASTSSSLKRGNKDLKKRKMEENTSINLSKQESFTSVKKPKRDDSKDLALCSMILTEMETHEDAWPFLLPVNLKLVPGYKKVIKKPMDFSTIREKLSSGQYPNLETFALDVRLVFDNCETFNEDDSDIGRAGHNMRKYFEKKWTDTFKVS
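Inhibition is scored as reduced AlphaScreen emission. The BAZ2B/b-H3(5-23)K14Ac complex (50 nM each) in PBS pH 7.4, 0.01% Tween-20 meets compound (up to 110 uM) for 30 min at RT before bead addition.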
G9a inh – qHTS Assay for Inhibitors of Histone Lysine Methyltransferase G9a. Potency, µM (highest dose often 102 µM), for inactives: at the highest dose activity, negative = inhibition, usual class: inhibitors. 350,000 tested, 8.8% active. Histone-lysine N-methyltransferase EHMT2 (Homo sapiens), Q96KQ7. G9a H3K9 monomethylation, AlphaScreen, 2 h; further: on the % scale 0 is the no-effect control and ±100 the full control effect; nearly all actives have a fitted effect of over 75% in size
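AlphaScreen detection with an anti-monomethyl H3K9 antibody quantified product after a 2 h room-temperature reaction containing 500 nM biotinylated H3K9 peptide, 20 µM SAM and 20 nM enzyme, which had been preincubated 15 min with compound.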
JMJD2A Tudor inh – qHTS Assay for Inhibitors of JMJD2A-Tudor Domain. Lysine-specific demethylase 4A (Homo sapiens), O75164. AlphaScreen JMJD2A-Tudor / H3K4me3 peptide binding. Potency, µM (doses to about 114 µM), for the others: top-dose activity change, negative = inhibition, hits mostly inhibitors. 390,000 tested, 4.4% active. AID 504339, 2011; further: on the % scale 0 is the no-effect control and ±100 the full control effect; nearly all actives have a fitted effect of over 50% in size
Sfp PPTase inh – qHTS Assay for Inhibitors of Bacillus subtilis Sfp phosphopantetheinyl transferase (PPTase); Potency, µM, inactives show largest response in the series, negative = inhibition, usual class: inhibitors; 310,000 tested, 3.5% active; AID 1490, 2009; Biochemical Sfp PPTase activity, qHTS; 4'-phosphopantetheinyl transferase ffp (Bacillus subtilis), Q9F4F7;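 further: the enzyme is Sfp with the accession as filed and its product quenches rhodamine fluorescence; 0% = enzyme reaction without inhibitor and -100% = no enzyme wells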
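Fluorescence-quenching assay with 15 nM Sfp, 5 uM rhodamine-CoA and 12.5 uM BHQ-2-labelled ybbR peptide in pH 7.6 Hepes/MgCl2 buffer. Enzyme was pre-incubated with compound for 15 min at room temperature. Rate was taken from the 30-min fluorescence change (525/598 nm).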
HP1b binding inh – HTS for Inhibitors of HP1-beta Chromodomain Interactions with Methylated Histone Tails; 390,000 tested, 0.56% active; Potency, µM (titrated, usually from 114 µM), without a hit: at the top dose activity change, negative = inhibition, hits mostly inhibitors; Chromobox protein homolog 1 (Homo sapiens), P83916; AlphaScreen HP1-beta / biotin-H3K9me3 peptide binding; further: nearly all actives have a fitted effect of over 70% in size
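Compound inhibition of the preformed complex between 50 nM HP1-beta and 50 nM biotinylated H3K9me3 peptide was read by AlphaScreen. Buffer was PBS pH 7.4 with 0.01% Tween-20. Incubations ran 30 min at room temperature, with 10 ug/mL donor/acceptor beads.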
* marks the source's active call; other numbers are inactive results; ? = inconclusive; · = not tested or not shown; [ ] = another dose, or the depositor's remark. The call rests on the fitted dose curve; in most records, active means well fitted curve in the direction sought with a large enough effect; inconclusive means small, poorly fitted or top-dose-only effect, or another doubt; inactive means no such curve, though single readings can be large; an effect the other way counts as inactive or inconclusive. Potency means the concentration at half of the fitted maximal effect.

SMILES	L3MBTL1 inh	BAZ2B inh	G9a inh	JMJD2A Tudor inh	Sfp PPTase inh	HP1b binding inh
COCCNc1ncncc1-c1c(C)noc1C	·	·	3.2%[0.501 µM]	·	2.1%	·
CC(=O)N=c1c(C#N)cc2c(=O)n3cccc(C)c3nc2n1Cc1ccco1	-21.7%	-37.4%	?	-16.9%	-21.3%	40.0%
CCOc1ccc(S(=O)(=O)N(CC(=O)N/N=C/c2ccc(-c3ccc([N+](=O)[O-])cc3)o2)c2ccccc2)cc1	?	22.4µM*	1.58µM*	28.2µM*	-20.3%	-21.5%
Cc1ccc(C)c(OCCCC(=O)N2CCOCC2)c1	-1.7%	1.3%	44.7µM*	?	-9.0%	3.7%
CCC1(C)Cc2ccccc2-c2c1c(=O)n(-c1ccc(C)cc1)c1nnnn21 (centres undefined)	·	1.1%	50.1µM*	-6.3%	-1.4%	26.1%
COc1ccc(NC(=O)c2cccnc2)c([N+](=O)[O-])c1	13.1%	-6.3%	-8.3%[12.7 µM]	-11.4%	5.8%	20.0%
CC(C)C[C@H](NC(=O)[C@H](CO)NC(=O)[C@H](C)NC(=O)[C@H](CCCN=C(N)N)NC(=O)[C@H](CCCN=C(N)N)NC(=O)[C@@H](N)CC(C)C)C(=O)NCC(=O)O	·	·	·	·	15.2%	·
Oc1cccc(/C=N/NC(=S)NCCN2CCOCC2)c1O	10µM*	8.91µM*	3.3%[12.7 µM]	22.4µM*	6.6%	31.5%
CC(C)Oc1ccc(C(=O)O)c(C(=O)O)c1	0.0%	-38.8%	-0.1%	79.4µM*	-10.3%	3.9%
Cc1cc(Cn2nnnc2-c2ccncc2)cc(C)c1O	·	-10.9%	35.5µM*	-6.3%	10.9%	46.7%
CCc1c(C)sc(NC(=O)c2cc(-c3ccco3)on2)c1C#N	-2.4%	-0.7%	12.6µM*	-18.6%	?	-13.8%
N#Cc1ccccc1Cn1cc(/C=C/[N+](=O)[O-])c2ccccc21	-16.1%	?	50.1µM*	-23.0%	-28.3%	6.7%
NC(=O)c1c(NC(=O)c2ccncc2)sc2c1CCCCCC2	-5.9%	-29.5%	-6.4%	-18.5%	1.0%	29.0%
CC(C)(C)[C@@H](O)C(Cc1ccc(Cl)cc1)n1cncn1 (some centres undefined)	·	·	·	·	6.4%	·
CCOC(=O)CSc1nnc(NC(=O)c2cc([N+](=O)[O-])cc([N+](=O)[O-])c2)s1	-2.2%	-10.0%	25.1µM*	?	-5.1%	31.2%
COc1ccc(NC(=O)CCC(=O)N/N=C/c2ccc([N+](=O)[O-])s2)cc1	-18.8%	?	-5.6%[59 µM]	-29.3%	5.8%	14.7%
CCCC(C)C(=O)Nc1ccc(S(=O)(=O)Nc2nccs2)cc1 (centres undefined)	14.9%	50.1µM*	·	-14.1%	-22.4%	39.9%
CCOC(=O)c1c(N)sc(C(=O)N2CCCCCC2)c1C	-1.5%	4.2%	-14.6%	-7.8%	1.3%	6.1%
Cc1nc(C(=O)NNC(=O)c2ccccc2)c(C(F)(F)F)o1	8.0%	-32.6%	4.47µM*	?	44.7µM*	55.2%
C=CCC(NC(C)c1ccccc1)c1ccco1 (centres undefined)	0.3%	50.1µM*	·	2.51µM*	?	?
